High-throughput results (PubChem)
In the library only some 2.4% were active in any assay of this set; here they are far more common.
D2 ag-1: Beta-Arrestin HTS for Positive Allosteric Modulators of the Human D2 Dopamine Receptor: Agonists; DiscoveRx PathHunter D2 beta-arrestin, luminescence, 90 min; 100% = 57 uM dopamine signal; D(2) dopamine receptor (Homo sapiens), P14416; AID 624465, 2012; hit rate 0.084% among 360,000; activation, % (no concentration beside the values); in the data active means activation above about 40%; inconclusive means between about 15% and that limit
Target sequence (P14416 whole entry, looked up): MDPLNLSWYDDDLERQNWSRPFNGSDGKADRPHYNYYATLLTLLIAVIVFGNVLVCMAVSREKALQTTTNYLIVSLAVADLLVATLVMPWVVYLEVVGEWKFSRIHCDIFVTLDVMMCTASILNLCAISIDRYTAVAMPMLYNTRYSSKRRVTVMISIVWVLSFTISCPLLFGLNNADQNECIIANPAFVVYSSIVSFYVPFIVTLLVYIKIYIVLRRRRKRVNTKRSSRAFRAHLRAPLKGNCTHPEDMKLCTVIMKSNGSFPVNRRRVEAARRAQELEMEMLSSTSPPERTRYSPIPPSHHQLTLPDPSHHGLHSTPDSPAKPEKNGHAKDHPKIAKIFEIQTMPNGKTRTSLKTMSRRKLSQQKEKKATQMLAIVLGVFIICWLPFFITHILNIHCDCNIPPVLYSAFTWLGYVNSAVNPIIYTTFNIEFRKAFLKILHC
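Agonist mode: compounds alone added to overnight-plated D2 PathHunter cells for 90 min at 37 C, with 57 uM final dopamine (EC100) defining full response. Beta-arrestin recruitment detected by chemiluminescent reagent, read after 1 h at ambient temperature.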
D2 PAM-1: Beta-Arrestin HTS for Positive Allosteric Modulators of the Human D2 Dopamine Receptor: Potentiators. DiscoveRx D2 beta-arrestin cells, luminescence, 90 min; 100% = 57 uM dopamine signal. D(2) dopamine receptor (Homo sapiens), P14416. potentiation, % (concentration not given with the values). hit rate 0.23% among 360,000; in the data active means potentiation above about 50%; inconclusive means mostly about 30% to 49%
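PathHunter beta-arrestin assay in DiscoveRx D2 cells. Compounds were added with an EC20 of dopamine (50 nM final) for 90 min at 37 deg C. Luminescence was read 1 h after detection reagent, with 57 uM dopamine as the EC100 control.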
D2 PAM-2: HTS Assay for Positive Allosteric Modulators of the Human D2 Dopamine Receptor: Primary Screen for Potentiators. D(2) dopamine receptor (Homo sapiens), P14416. AID 485347, 2010. hit rate 0.34% among 340,000. potentiation, % at 10 µM. HEK293 T-REx D2, calcium flux, EC20 dopamine potentiation;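 active means potentiation over 3 SD above the plate norm, cut at about 30% in these data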; further: 0% is about no effect
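Primary screen. Calcium kinetics in induced HEK293 T-REx D2 cells: compound pre-addition 180 s, EC20 dopamine, 180 s more.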
D2 antagonist: HTS Assay for Allosteric Antagonists of the Human D2 Dopamine Receptor: Primary Screen for Antagonists; D(2) dopamine receptor (Homo sapiens), P14416; AID 485344, 2010; HEK293 TREx D2 cells, calcium flux, dopamine EC80; inhibition, % at 10 µM; hit rate 2% among 340,000; in the data active means inhibition above about 30%; inactive means below that, where a call was filed; further: 0% is about no effect
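Tetracycline-induced HEK293 T-REx cells expressing D2 force-coupled to calcium signalling were dye-loaded, exposed to compound for 180 s, then challenged with an EC80 of dopamine; calcium flux was followed kinetically for a further 180 s.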
D2 ag-2: HTS Assay for Allosteric Agonists of the Human D2 Dopamine Receptor: Primary Screen for Agonists; D(2) dopamine receptor (Homo sapiens), P14416; HEK293 T-REx D2 cells, calcium flux agonist mode; activation, % at 2 µM; hit rate 0.53% among 340,000;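 active means activation over 3 SD above normal in the single-dose calcium agonist read, cut at about 30% in these data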; further: 0% is about no effect
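Tetracycline-induced HEK293 Trex cells with D2 receptor force-coupled to calcium signaling, plated overnight at 30 C and loaded with no-wash calcium dye. Calcium flux read kinetically for 180 s after compound addition; responses flag agonists.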
An asterisk follows results filed as active; ? = inconclusive; nt = not tested or not shown.

SMILES	D2 ag-1	D2 PAM-1	D2 PAM-2	D2 antagonist	D2 ag-2
Cc1cc(F)c(F)c(C(=O)N2CCCCC2C)c1Cl (stereo unspecified)	-1.0	-5.5	1.4	-31.4	-0.2
O=C(Cn1cnc2c(nnn2Cc2ccc(F)cc2)c1=O)Nc1cccc(F)c1	1.0	-3.1	-4.2	37.0*	0.6
O=C(CCNS(=O)(=O)c1cccc(C(F)(F)F)c1)NC1CC1	-0.6	-0.4	44.8*	12.9	-0.5
COc1ccc2c(C#N)c3ccccn3c2c1	7.5	70.2*	-1.7	-1.7	4.0
CCCN1CCN(CCCNC(=O)c2cc3c(=O)oc4ccc(C)cc4c3s2)CC1	-1.5	-11.1	34.4*	5.4	0.0
O=C(NCc1nc2ccccc2[nH]1)C1=C[C@H](C2CC2)C[C@H](OCc2ccc(CO)cc2)O1	-1.7	-14.3	2.2	40.0*	0.8
Cc1cc(C)cc(NC(=O)c2sc3nc(-c4ccccc4)cn3c2C)c1	nt	nt	6.6	nt	1.4
O=C(CCN1C(=O)CSc2ccccc21)Nc1cccc(C(F)(F)F)c1	-2.2	-2.9	-16.6	4.6	-0.3
CCC1CCCN1Cn1cnc2c([nH]c3ccccc32)c1=O (stereo unspecified)	-1.5	-11.9	0.8	-7.8	-1.0
Cc1nc(Oc2ccccc2)c2ccsc2n1	-2.7	-7.2	30.1*	5.5	-2.0
CSc1cccc(CN2CCN(Cc3ccccc3)C(CCO)C2)c1 (stereo unspecified)	-1.8	-7.5	-34.8	38.9*	-2.8
O=C(CN1CCOCC1)Nc1ncc(Cc2cccc3ccccc23)s1	3.2	6.6	3.2	42.0*	-0.3
CCCOc1ccc(-c2c(C(=O)N/N=C/c3ccc(C)cc3)nnn2-c2nonc2N)cc1	-4.4	1.0	5.0	3.6	5.8
O=C(CSc1ccc2ccccc2c1)NCCc1ccc(O)c(O)c1	100.0*	?	-17.5	51.2*	32.2*
Brc1cccc(-c2nc(-c3ccncc3)no2)c1	-0.8	-20.5	7.5	40.9*	0.5
O=C(Oc1ccccc1F)c1ccc2c(=O)n3c(nc2c1)CCC3	-1.2	5.7	-7.1	31.8*	-0.3
COC(=O)c1ccccc1NC(=O)c1ccc2nc(Cc3ccccc3)oc2c1	nt	nt	3.4	nt	0.2
COc1cc(NS(=O)(=O)c2ccc(NC(=O)c3ccc(C(C)=O)cc3)cc2)nc(OC)n1	nt	nt	2.1	nt	nt
CC(C)C[C@@H](CO)N1CCN(Cc2ccccc2)CCC1=O	-3.2	-9.1	0.8	nt	nt
Cc1cc(C(=O)N2CCC(C)CC2)on1	1.5	-3.8	10.3	-0.3	1.1
CC(C)CCn1c(O)c(N=NC(=O)c2ccco2)c2ccccc21	-3.4	-6.6	-2.3	31.3*	2.6
COc1ccc(S(=O)(=O)N2CCC(C(=O)NCc3ccc(C)cc3)CC2)cc1	-4.0	-8.2	-1.2	34.2*	-0.1
O=C(c1ccc([N+](=O)[O-])o1)N1CCN(Cc2ccccc2)CC1	5.6	-22.4	3.2	5.5	-0.2
CCS(=O)(=O)N1Cc2ccccc2CC1C(=O)Nc1ccc(OC)c(OC)c1 (stereo unspecified)	-1.8	0.0	-2.2	4.0	0.1
COc1ccc(NC(=O)CCCCC(=O)Nc2ccc(OC)cc2OC)c(OC)c1	-1.6	-2.1	nt	nt	nt
SMILES	D2 ag-1	D2 PAM-1	D2 PAM-2	D2 antagonist	D2 ag-2
CCOC(=O)C1CCN(c2c(NCCN3CCN(c4ccccc4)CC3)c(=O)c2=O)CC1	-4.4	-6.7	-18.5	-7.1	36.8*
Nc1ccc(-c2c3ccc(=O)cc-3oc3cc(O)ccc23)cc1C(=O)O	-10.0	-13.6	-5.3	-32.8	91.6*
CCN1CCN(c2nc(Nc3ccc(OC)cc3)nc(N)c2[N+](=O)[O-])CC1	-0.1	-21.7	-10.2	41.5*	-0.8
COc1cccc(NC(=O)Cn2c(=O)n(-c3ccccc3)c(=O)c3ccc(C(=O)NCc4ccc5c(c4)OCO5)cc32)c1	nt	nt	13.9	nt	0.2
CCCN(CCC)CCCNC(=S)Nc1ccc2nc3n(c(=O)c2c1)CCCCC3	2.0	-21.6	-17.9	-3.0	32.5*
O=C(Cn1c(=O)c(CNc2ccccc2)cc2cc3c(cc21)OCCO3)Nc1ccccc1Cl	nt	nt	-5.7	nt	1.0
CCN(CC)c1ccc(/C=C2\C(=N)N3N=C(CC(=O)N4CCOCC4)SC3=NC2=O)cc1	-1.1	-1.8	-5.4	8.4	33.4*
COc1ccc([N+](=O)[O-])cc1NC(=O)CC(c1ccccc1)c1ccccc1	-2.8	-0.5	nt	nt	nt
CC1CCC(NC(=O)CCNS(=O)(=O)c2ccccc2)CC1 (stereo unspecified)	-2.2	2.0	-7.7	12.4	0.7
CCS(=O)(=O)c1nc2ccccc2n1CC(=O)Nc1ccccc1C(=O)OC	nt	nt	-9.2	nt	-0.4
COc1ccc(N2C(=O)C(Cl)=C(N3CCN(Cc4ccccc4)CC3)C2=O)cc1	-2.3	0.7	nt	nt	nt
Cc1nnc(NC(=O)CCC2CCCCC2)s1	-2.7	-3.6	nt	nt	nt
CC(NC(=O)COc1ccccc1)C(=O)N1CCN(c2ccccc2)CC1 (stereo unspecified)	-7.2	-14.0	7.9	7.5	0.1
COc1ccc(-n2c(-c3ccc(Br)cc3)n[nH]c2=S)cc1	-3.1	-4.5	-7.6	31.0*	0.3
CCOc1ccc(CNC(=O)C2CCN(c3nnc(-n4c(C)ccc4C)s3)CC2)cc1	nt	nt	nt	nt	-0.1
COc1cccc(C2=NS(=O)(=O)N(C)C(C(=O)Nc3ccccc3SC)=C2)c1	nt	nt	7.4	nt	-1.8
CCn1ccc2cc(S(=O)(=O)N3CCCN(C(=O)Nc4ccc(C)cc4Cl)CC3)ccc21	nt	nt	-4.3	nt	-0.2
COc1cc(NC(=O)Nc2nc(C(N)C3CCCCC3)cs2)cc(OC)c1OC (stereo unspecified)	109.0*	?	nt	nt	nt
Cc1cccc(N(CC(=O)NC2CCCC2)C(=O)CS(=O)CC(=O)Nc2ccc3c(c2)OCO3)c1 (stereo unspecified)	-3.0	-8.3	-14.5	31.7*	-0.1
Cc1cc(C)c(C#N)c(SCS(=O)Cc2ccc(Cl)cc2)n1 (stereo unspecified)	-0.2	-16.3	-7.5	36.7*	0.0
CCOCCCNC(=O)Nc1cc(C(=O)NCc2ccc(C(C)C)cc2)ccc1N1CCCC1	nt	nt	12.9	nt	0.4
Cc1cccc(CN2CCN(CC(=O)Nc3c(C)cccc3C)S2(=O)=O)c1	nt	nt	4.7	nt	-0.3
CCCN1CCN(CCCNC(=O)c2cc3c(=O)[nH]c4ccc(C)cc4c3s2)CC1	-2.5	-9.6	-6.5	42.6*	-1.3
COc1ccc(CNC(=O)CN(C(=O)c2snc(C(N)=O)c2N)c2ccc(OC)c(OC)c2)cc1	3.3	2.1	-4.8	31.5*	-0.2
CCc1ccc(NC(=O)CSc2nc3ncccc3[nH]2)cc1	nt	nt	4.4	nt	-0.6
CCOc1ccc(NC(=O)CSc2cn(CC(=O)N3CCOCC3)c3ccccc23)cc1	nt	nt	1.7	nt	nt
COc1ccc(N2CCN(C(CNS(=O)(=O)c3cccs3)c3cccnc3)CC2)cc1 (stereo unspecified)	-2.5	-4.4	26.1	11.6	-1.4
